Experimental data from the supplement of paper PMC6555819.

Experiments:
Experiment in all cases: PBM binding z-score (relative to random genomic background probes); higher = stronger binding; sequences stand for … in GC…GCGATTGACAGCGTAGAATGAAGG
[1] = system: FXR:RXRa (NR concentration 270 nM, RXRa partner concentration 90 nM)
Method in brief: (§1)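 Binding z-scores take random background probes as their reference. They come from custom Agilent 4×180K protein-binding microarrays incubated 1 h with ligand-free nuclear receptor dimers, with antibodies against each partner (one per run) detecting binding. Scanned fluorescence was regression-normalized.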

[2] = system: LXRa:RXRa (NR concentration 270 nM, RXRa partner concentration 90 nM)
Method in brief: as §1

[3] = system: LXRa homodimer (NR concentration 270 nM)
Method in brief: as §1

[4] = system: LXRb:RXRa (NR concentration 270 nM, RXRa partner concentration 90 nM)
Method in brief: as §1

[5] = system: LXRb homodimer (NR concentration 270 nM)
Method in brief: as §1

[6] = system: PPARa:RXRa (NR concentration 270 nM, RXRa partner concentration 90 nM)
Method in brief: as §1

[7] = system: PPARg:RXRa (NR concentration 180 nM, RXRa partner concentration 90 nM)
Method in brief: as §1

[8] = system: PPARg:RXRa 270nM:90nM, anti-RXR (NR concentration 270 nM, RXRa partner concentration 90 nM)
Method in brief: as §1

[9] = system: PPARg:RXRa 30nM:10nM, anti-RXR (NR concentration 30 nM, RXRa partner concentration 10 nM)
Method in brief: as §1

[10] = system: PPARg:RXRa 90nM:30nM, anti-RXR (NR concentration 90 nM, RXRa partner concentration 30 nM)
Method in brief: as §1

| Sequence | PBM binding z-score [1] | PBM binding z-score [2] | PBM binding z-score [3] | PBM binding z-score [4] | PBM binding z-score [5] | PBM binding z-score [6] | PBM binding z-score [7] | PBM binding z-score [8] | PBM binding z-score [9] | PBM binding z-score [10] |
| --- | --- | --- | --- | --- | --- | --- | --- | --- | --- | --- |
| CCTTACGGGTCACTGACAGGTTATCGCATTTGGA | 5.35 | 4.35 | 0.422 | 3.38 | 0.0444 | 5.12 | 4.53 | 4.36 | 1.04 | 2.96 |
| CTCGAAAGGCCGTGCTCAGGTGAGTATACCAAAC | -0.251 | -0.522 | -0.406 | -0.298 | -0.835 | -0.342 | -0.381 | -0.723 | -0.648 | -0.958 |
| CCTACTGGGGCATTCAGAGGTCATTGATCATATG | 3.08 | 4.37 | 6.25 | 3.91 | 0.359 | 4.07 | 3.34 | 4.13 | 1.23 | 3.12 |
| TCTAGTTGGTCACGGAGGTAACACACGACGGGTA | 0.499 | 0.13 | -0.316 | 0.404 | 0.515 | 1.02 | 1.34 | 1.92 | 3.23 | 2.25 |
| TCTATTAGTTGAAGGACAACCGACGAGTCCGTTT | 0.875 | 0.862 | 0.762 | 0.67 | 0.653 | 0.754 | 0.353 | 2.04 | 4.25 | 3.08 |
| TCTTGTAGATCAATAGAGGTTAACAAAGTGCGCT | 0.932 | 4.21 | 0.47 | 2.29 | 0.171 | 2.18 | 0.373 | 1.66 | 2.57 | 2 |
| CCTGCTGGGTCAATGGTCAGCTAAAGCAGCTCGC | 2.08 | 1.41 | -0.526 | 1.11 | -0.873 | 2.95 | 3.53 | 4.63 | 1.83 | 3.72 |
| TAGCCTAGGTCATTCTGGGGCCAGTATAGAAAGC | 4.29 | 3.66 | 0.795 | 2.94 | 1.34 | 3.37 | 1.98 | 2.19 | 0.292 | 1.44 |
| CAAACTAGGTCCCAGAGGTCAAAGTCCGTGCGTA | 4.91 | 5.18 | 5.61 | 5.18 | 1.42 | 4.98 | 4.51 | 4.75 | 2.13 | 4.08 |
| TCATATTGGTAAAAGGTGAAAGTCGGTGTGGTAA | 1.65 | 1.92 | 0.474 | 2.06 | 0.291 | 3.73 | 3.98 | 5.67 | 5.38 | 6.18 |
| CCGACTGGGGCAGAAAGGTTACCAGACCATCCGG | 0.0987 | 0.481 | -0.312 | 0.525 | -1.23 | 2.1 | 1.47 | 2.61 | 0.619 | 2.04 |
| CCGACTGGGGCAAAGGTAACCATACTCAGTACGA | 0.167 | 0.164 | -0.55 | 0.446 | -1.32 | 4.5 | 8.83 | 7.71 | 7.84 | 8.13 |
| GGACCAAGGTGAATAGGTCGTTGATGAGTAGGCG | 0.798 | 0.779 | -0.0064 | 0.446 | -0.809 | 2.28 | 1.47 | 1.59 | 0.243 | 0.903 |
| CCTACTGGGCCAAAATGGTCATTGATGCCGATAA | -0.236 | -0.291 | -0.317 | -0.55 | -0.875 | 0.318 | 0.666 | 0.897 | -0.124 | 0.804 |
| ACTATCAGTTGAGACGAGGGCAACCGATAGGTTG | 0.189 | 0.0109 | -0.515 | -0.348 | -0.0586 | 0.26 | 0.645 | 0.00158 | 0.149 | -0.0981 |
| CTCGAAAGGCCGGTTGAGGTGAGTATACGGATAA | -0.00227 | -0.411 | -0.91 | -0.654 | -0.709 | -0.134 | -0.122 | -0.607 | -0.213 | -0.48 |
| TCTTGTAGATCAACAGGAGGTTAAGGAAGATCGA | 0.186 | 0.637 | -0.0408 | 0.484 | -0.341 | 1.24 | 0.0349 | 1.22 | 2.48 | 1.68 |
| ATTAGCAGGCCAAGGGTCACTCAAGATTAGTCCG | 2.8 | 2.8 | 0.436 | 2.69 | -0.147 | 4.73 | 7.98 | 7.44 | 6.52 | 7.55 |
| AGAATGAGGTTACCAAAGATCAGGGATACGCTTG | 1.93 | 5.68 | 0.0211 | 2.95 | 0.0562 | 3.28 | 2.84 | 2.6 | 1.03 | 1.77 |
| GGAACGAAGGCAAAGTTGATAGCATCTGTCGACG | -0.685 | -0.726 | -0.64 | -0.769 | -1.04 | 1.16 | 2.69 | 4.58 | 2.36 | 4.01 |
| TATACAGGGTCAAAGGCAAGAGTACGAATGTCGA | 6.51 | 6.12 | 2.15 | 4.62 | 2.67 | 5.97 | 7.76 | 6.96 | 4.69 | 6.75 |
| CAAACTAGGTCACCGGAAGGTCGAAGTCCGCATG | 4.63 | 4.34 | 1.21 | 3.06 | 0.673 | 5.6 | 9.2 | 7.5 | 5.41 | 7.33 |
| TCATATAGGTAACAGGTGAAAGTCGGTGTGGTAA | 0.983 | 1 | 0.422 | 1.24 | 0.411 | 3.53 | 5.3 | 6.22 | 6.28 | 6.73 |
| CCAGACAGGTGAGAAGGTAACGCAGCCTCGATTA | -0.0305 | 0.0782 | -0.18 | 0.115 | -0.496 | 0.743 | 0.809 | 0.998 | -0.268 | 0.809 |
